# Assay results from PubChem BioAssay AID493011 (Sanford-Burnham Center for Chemical Genomics, 2011).
# The whole screen tested about 330,000 compounds, of which about 1,400 (0.42%) were called active. This is one part of a sample in which actives are shown more often than they occur.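 Rule for the calls: active = at least 40% inhibition at 20 µM here, with at most 30% in a related deaminase screen; inactive = the rest.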
# Target: DNA dC->dU-editing enzyme APOBEC-3A (Homo sapiens) (UniProt P31941)
# Sequence (P31941 whole entry, looked up): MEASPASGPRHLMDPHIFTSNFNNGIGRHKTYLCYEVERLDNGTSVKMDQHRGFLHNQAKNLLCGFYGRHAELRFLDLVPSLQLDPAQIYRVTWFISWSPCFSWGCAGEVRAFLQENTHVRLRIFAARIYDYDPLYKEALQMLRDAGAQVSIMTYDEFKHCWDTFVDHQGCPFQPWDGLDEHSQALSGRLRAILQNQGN
# Assay: APOBEC3A ssDNA deaminase inhibitors, primary screen, selectivity assay for APOBEC3G inhibitor project, biochemical, FAM/TAMRA oligo cleavage fluorescence (AID 493011);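 note: plate controls were A3A with DMSO for no effect and wells lacking A3A enzyme for full effect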
# Settings: recombinant A3A, FAM/TAMRA ssDNA deamination fluorescence; at 20 µM; hits give high values
row,Structure (SMILES),inhibition
1,CN(C)c1nc(N(C)C)nc(N(C#N)CCCl)n1,-2.95% (inactive)
2,COC(=O)C1=C(c2cccc(OCc3ccccc3)c2)C[C@@H]2CC[C@H]1N2C(=O)NNCc1ccccc1,-3.97% (inactive)
3,O=C(O)CCn1cc(C=C2C(=O)NC(=S)NC2=O)c(-c2cccc(Br)c2)n1,40.8% (active)
4,CC[N+]1(C)CCCC(OC(=O)C(O)(c2ccccc2)c2ccccc2)C1 (stereo not given),-0.37% (inactive)
5,O=C(c1cc(S(=O)(=O)N2CCOCC2)ccc1F)N1CCC2(CC1)OCCO2,4.32% (inactive)
6,CC(=NC1CCN(Cc2ccccc2)CC1)c1c(O)n(C)c(=O)n(C)c1=O,1.55% (inactive)
7,CCN(CC)CCOC(=O)c1cc2cc(COC)ccc2o1,75.9% (active)
8,COc1cc(OC)cc(C2(C#N)CCN(C)CC2)c1,3.94% (inactive)
9,CNC(=O)O/N=C(\N)Cc1csc2ccccc12,1.51% (inactive)
10,CC(=C1C(=O)c2ccccc2C1=O)N1CCN(CCN=Cc2c(O)n(C)c(=O)n(C)c2=O)CC1,1.68% (inactive)
